Reference: PubChem BioAssay (Tox21)
Where “and” joins values, the source holds several entries; their conditions need not be identical. Equal entries are not always repeated. Results filed as inconclusive are left out. A structure can be active in one record and inactive in another. Calls of active or inactive are those of the source. Unless noted, calls come from the whole dose curve.

Tests used:
[1] = Nuclear factor erythroid 2-related factor 2/antioxidant responsive element (Nrf2/ARE) small molecule agonists: qHTS cell viability counter screen in human keratinocytes (AID 1919968; active = well fitted curve in the direction sought with a large enough effect in the repeat runs; an effect the other way counts as inactive or inconclusive; note: nearly all actives have a fitted effect of over 55% in size; note: potency is the fitted concentration of half-maximal effect)
Summary of the method: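 In human HaCaT keratinocytes stably expressing an ARE-driven luciferase, compound exposure lasted 23 h at 37 C under 5% CO2. Viable cells are quantified with a protease-based fluorogenic reagent (CellTiter-Fluor) read 1 h after addition.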

[2] = Nuclear factor erythroid 2-related factor 2/antioxidant responsive element (Nrf2/ARE) small molecule agonists: luciferase reporter gene qHTS assay in human keratinocytes (AID 1919969); note: nearly all actives have a fitted effect of over 35% in size; note: potency is the fitted concentration of half-maximal effect
[3] = target: Gonadotropin-releasing hormone receptor (Homo sapiens) (UniProt P30968); experiment: Human gonadotropin-releasing hormone receptor (GnRHR) small molecule agonists, calcium flux assay in GnRHR-HEK293 cells (AID 1920063); note: nearly all actives have a fitted effect of over 35% in size
Summary of the method: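 Intracellular calcium rise is the read-out: engineered human GnRHR HEK293 cells, dye-loaded, are exposed to DMSO-dissolved compounds and fluorescence at Ex/Em 480/540 is tracked for 3 min.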

[4] = target: KiSS-1 receptor (Homo sapiens) (UniProt Q969F8); experiment: Human kisspeptin (KISS1R) small molecule agonists, calcium flux assay in KISS1R-HEK293 cells (AID 1920064; active = well fitted curve in the direction sought with a large enough effect in the repeat runs; an effect the other way counts as inactive or inconclusive)
Summary of the method: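 Concentration-response testing used 15 concentrations in triplicate on human KISS1R-expressing HEK293 cells. Calcium-dependent fluorescence (Ex/Em 480/540) was followed kinetically for 3 min after compound transfer.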

[5] = G protein-coupled receptor (GPCR) small molecule agonists, calcium flux assay: HEK293 wild type cell line counter screen (AID 1920065)
Summary of the method: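 Fluorescence intensity signals activation. After overnight (18 h) culture and a 1 h calcium dye load at 37 C, compounds are added by pin tool and the plate read at 480/540 nm for 3 min in 1 s steps.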

[6] = p53 small molecule agonists, cell-based qHTS assay with human liver microsomes (AID 1963577)
Summary of the method: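 p53RE-bla cells, 4,000/well, compound added after 5 h, with human liver microsomes 0.5 mg/mL and NADPH 0.5 mg/mL final; 16 h at 37 C, then LiveBLAzer 2 h RT, fluorescence.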

[7] = p53 small molecule agonists, cell-based qHTS assay with rat liver microsomes (AID 1963578); note: potency is the fitted concentration of half-maximal effect
Summary of the method: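 p53RE-bla cells, 4,000/well, pre-incubated 5 h, then given compounds plus rat liver microsomes (0.5 mg/mL final) and NADPH (0.5 mg/mL final). Incubation 16 h at 37 C; beta-lactamase reporter read by LiveBLAzer fluorescence after 2 h at room temperature.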

[8] = p53 small molecule agonists, cell-based qHTS assay with human liver microsomes: qHTS cell viability counter screen (AID 1963579); note: nearly all actives have a fitted effect of over 45% in size
Summary of the method: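 p53RE-bla cells, 4,000/well, dosed 5 hours after plating, with human liver microsomes (0.5 mg/mL final) plus NADPH (0.5 mg/mL final), 16 hours at 37 C. Viability read as CellTiter-Glo luminescence after 30 min at room temperature.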

[9] = p53 small molecule agonists, cell-based qHTS assay with rat liver microsomes: qHTS cell viability counter screen (AID 1963580); note: nearly all actives have a fitted effect of over 45% in size
Summary of the method: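 After the beta-lactamase ratio was read, CellTiter-Glo was added to the same wells and luminescence measured at 30 min; cells had been treated 16 h at 37 C with compounds, rat liver microsomes and NADPH (0.5 mg/mL final each).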

[10] = p53 small molecule agonists, cell-based qHTS assay: qHTS cell viability counter screen (AID 1963581); note: nearly all actives have a fitted effect of over 45% in size
Summary of the method: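 Luminescence from CellTiter-Glo, reflecting ATP content, serves as the cytotoxicity measure; it is taken after the 2 h reporter substrate step in HCT-116 p53RE-bla cells dosed for 16 h at 37 C.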

[11] = p53 small molecule agonists, cell-based qHTS assay (AID 1963582; active = well fitted activation curve with a large enough effect in the signal ratio in the repeat runs, not every such curve was filed as active; the % refers to the signal ratio; note: potency is the fitted concentration of half-maximal effect)
Summary of the method: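 After plating, p53RE-bla cells sat 5 h in the incubator; compounds or DMSO vehicle were pinned in; a 16 h incubation at 37 C followed; FRET substrate was added and, 2 h later at RT, fluorescence was measured.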

[12] = cAMP Responsive Elements (CRE) small molecule agonists, cell-based qHTS assay (AID 1963590)
Summary of the method: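 Compound exposure lasted 3 h at 37 C/5% CO2 in CRE-bla HEK 293T cells grown in assay medium with 10% dialyzed FBS and 25 mM HEPES. Reporter signal came from LiveBLAzer B/G FRET substrate, 2 h, room temperature.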

[13] = target: Beta-2 adrenergic receptor (Homo sapiens) (UniProt P07550); experiment: Adrenergic beta2 receptor (ADRB2) small molecule antagonists, cell-based qHTS assay (AID 1963592); note: series mostly up to about 92 µM; nearly all actives have a fitted effect of over 50% in size
Summary of the method: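 Assay format: CHO-ADRB2 cells, 18-20hr seeding at 37C/5% CO2, then compound plus 1nM isoproterenol agonist mix for 0.5hr RT. Homogeneous time-resolved fluorescence cAMP detection after 1hr, expressed as 665/615 nm ratio.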

[14] = target: Beta-2 adrenergic receptor (Homo sapiens) (UniProt P07550); experiment: Adrenergic beta2 receptor (ADRB2) small molecule agonists, cell-based qHTS assay (AID 1963593);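 note: CHO cells stably overexpressing human ADRB2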
Summary of the method: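 CHO cells stably over-expressing ADRB2 were plated overnight at 37C, then dosed with compounds plus a stimulation mix containing 100uM IBMX and 25uM Ro-20-1724 for 0.5hr at room temperature. cAMP was measured by HTRF competition, 1hr.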

[15] = target: D(2) dopamine receptor (Homo sapiens) (UniProt P14416); experiment: Dopamine D2 receptor (DRD2) small molecule agonists, cell-based qHTS assay (AID 1963594); note: nearly all actives have a fitted effect of over 35% in size
Summary of the method: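 HEK293 cells stably expressing human DRD2, pre-treated with PDE inhibitor Ro20-1724 (0.1 mM final) and compound 10 min at room temperature, then stimulated with NKH477 (200nM […]) for 30 min. cAMP read by HTRF (665/620 nm).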

[16] = target: D(2) dopamine receptor (Homo sapiens) (UniProt P14416); experiment: Dopamine D2 receptor (DRD2) small molecule antagonists, cell-based qHTS assay (AID 1963595; active = well fitted inhibition curve with a large enough effect in the signal ratio in the repeat runs, with a control signal flat; the % refers to the signal ratio)
Summary of the method: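 Cells were plated and grown for 24 h at 37 °C. Ro20-1724 (0.1 mM final) went in first, then compound for 10 min. NKH477 (200 nM) with quinpirole (12 nM) followed for 30 min at RT, then HTRF detection reagents for 1 h.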

[17] = target: 5-hydroxytryptamine receptor 2A (Homo sapiens) (UniProt P28223); experiment: 5-hydroxytryptamine receptor 2A (HTR2A) small molecule antagonists, cell-based qHTS assay (AID 1963586); note: nearly all actives have a fitted effect of over 45% in size
Summary of the method: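 CHO cells stably expressing human HTR2A were plated for 18 h at 37 C, then loaded with calcium dye for 1 h. Compounds were preincubated 5 min at room temperature before DOI (4 nM solution) was added. Kinetic fluorescence was read for 3 min.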

[18] = target: 5-hydroxytryptamine receptor 2A (Homo sapiens) (UniProt P28223); experiment: 5-hydroxytryptamine receptor 2A (HTR2A) small molecule agonists, cell-based qHTS assay (AID 1963587); note: nearly all actives have a fitted effect of over 30% in size
Summary of the method: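 CHO cells stably expressing human HTR2A, plated 18 h, loaded with calcium dye 1 h at 37 C. Agonist mode: compounds added and intracellular calcium fluorescence recorded kinetically for 2 min at 1 sec intervals.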

[19] = target: Muscarinic acetylcholine receptor M1 (Homo sapiens) (UniProt P11229); experiment: Cholinergic receptor muscarinic 1 (CHRM1) small molecule agonists, cell-based qHTS assay (AID 1963589); note: nearly all actives have a fitted effect of over 35% in size
Summary of the method: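 Fluorescent calcium dye reports M1 activation in stably transfected CHO cells. Compounds, 15 concentrations, added after 1 h dye loading at 37 C; kinetic reading at 1 sec intervals.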

[20] = cAMP Responsive Elements (CRE) small molecule antagonists, cell-based qHTS assay (AID 1963591; active = well fitted inhibition curve with a large enough effect in the signal ratio in the repeat runs, not every such curve was filed as active; the % refers to the signal ratio)
Summary of the method: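 Stimulation used NKH477 at a final 0.25 uM for 3 h in compound-treated CRE-bla HEK293T cells, seeded 18 h beforehand. Reporter activity was measured with LiveBLAzer B/G FRET substrate after 2 h at room temperature.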

Measured: Potency

Gonadotropin-releasing hormone receptor (Homo sapiens), sequence (P30968 whole entry, looked up): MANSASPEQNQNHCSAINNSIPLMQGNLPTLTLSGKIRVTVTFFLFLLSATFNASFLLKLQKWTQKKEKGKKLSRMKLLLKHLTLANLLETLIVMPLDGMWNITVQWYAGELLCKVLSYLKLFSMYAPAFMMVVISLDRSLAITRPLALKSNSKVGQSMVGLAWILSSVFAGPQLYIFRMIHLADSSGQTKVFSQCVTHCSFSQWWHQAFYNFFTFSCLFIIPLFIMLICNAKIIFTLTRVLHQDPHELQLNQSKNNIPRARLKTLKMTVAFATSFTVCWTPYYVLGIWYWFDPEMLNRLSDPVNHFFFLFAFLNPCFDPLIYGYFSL
KiSS-1 receptor (Homo sapiens), sequence (Q969F8 whole entry, looked up): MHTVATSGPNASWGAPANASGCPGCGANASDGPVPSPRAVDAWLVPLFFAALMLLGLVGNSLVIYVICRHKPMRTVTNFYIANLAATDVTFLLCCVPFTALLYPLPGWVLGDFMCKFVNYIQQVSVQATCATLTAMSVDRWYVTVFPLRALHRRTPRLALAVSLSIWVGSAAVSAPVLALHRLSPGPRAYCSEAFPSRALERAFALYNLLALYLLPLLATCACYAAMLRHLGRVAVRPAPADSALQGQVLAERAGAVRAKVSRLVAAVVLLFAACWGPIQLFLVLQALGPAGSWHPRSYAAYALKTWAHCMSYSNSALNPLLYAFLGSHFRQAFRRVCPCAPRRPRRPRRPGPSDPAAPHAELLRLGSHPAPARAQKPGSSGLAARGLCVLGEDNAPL
D(2) dopamine receptor (Homo sapiens), sequence (P14416 whole entry, looked up): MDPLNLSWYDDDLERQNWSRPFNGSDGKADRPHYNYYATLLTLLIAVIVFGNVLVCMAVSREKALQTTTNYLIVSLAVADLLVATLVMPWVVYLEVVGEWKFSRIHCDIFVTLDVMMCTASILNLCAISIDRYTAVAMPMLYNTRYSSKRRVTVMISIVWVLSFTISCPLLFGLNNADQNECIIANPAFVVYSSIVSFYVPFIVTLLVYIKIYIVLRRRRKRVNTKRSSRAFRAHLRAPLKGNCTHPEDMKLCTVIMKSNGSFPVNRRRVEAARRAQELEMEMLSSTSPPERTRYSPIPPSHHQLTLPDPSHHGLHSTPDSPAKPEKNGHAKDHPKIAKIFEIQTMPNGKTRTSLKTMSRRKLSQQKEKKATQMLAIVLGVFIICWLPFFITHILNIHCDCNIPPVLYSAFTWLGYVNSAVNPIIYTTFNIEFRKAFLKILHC
5-hydroxytryptamine receptor 2A (Homo sapiens), sequence (P28223 whole entry, looked up): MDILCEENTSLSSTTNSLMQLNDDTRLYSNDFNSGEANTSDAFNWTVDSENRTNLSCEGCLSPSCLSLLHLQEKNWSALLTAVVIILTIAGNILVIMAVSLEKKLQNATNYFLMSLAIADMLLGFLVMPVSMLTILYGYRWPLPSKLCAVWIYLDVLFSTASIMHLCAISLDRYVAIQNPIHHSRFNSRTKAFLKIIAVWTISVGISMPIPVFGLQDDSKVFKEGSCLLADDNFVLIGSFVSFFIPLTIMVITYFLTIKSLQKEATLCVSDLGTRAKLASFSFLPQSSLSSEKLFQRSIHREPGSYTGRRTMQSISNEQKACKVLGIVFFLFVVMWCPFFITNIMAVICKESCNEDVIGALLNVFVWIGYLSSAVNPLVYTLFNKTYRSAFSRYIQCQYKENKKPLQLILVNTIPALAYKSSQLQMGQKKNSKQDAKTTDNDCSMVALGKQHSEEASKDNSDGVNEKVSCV
Muscarinic acetylcholine receptor M1 (Homo sapiens), sequence (P11229 whole entry, looked up): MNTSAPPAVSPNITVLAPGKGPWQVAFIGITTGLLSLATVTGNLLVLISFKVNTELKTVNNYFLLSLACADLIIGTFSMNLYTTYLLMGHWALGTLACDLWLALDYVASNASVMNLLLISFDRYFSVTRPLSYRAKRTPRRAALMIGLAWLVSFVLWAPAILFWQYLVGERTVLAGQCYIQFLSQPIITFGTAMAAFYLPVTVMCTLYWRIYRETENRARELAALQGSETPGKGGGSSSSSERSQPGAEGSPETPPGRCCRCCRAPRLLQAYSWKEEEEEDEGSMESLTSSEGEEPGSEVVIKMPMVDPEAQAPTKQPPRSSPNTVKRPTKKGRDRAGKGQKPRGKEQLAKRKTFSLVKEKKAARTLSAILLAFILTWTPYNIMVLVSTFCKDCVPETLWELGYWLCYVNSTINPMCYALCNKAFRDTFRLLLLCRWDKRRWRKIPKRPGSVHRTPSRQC
Beta-2 adrenergic receptor (Homo sapiens), sequence (P07550 whole entry, looked up): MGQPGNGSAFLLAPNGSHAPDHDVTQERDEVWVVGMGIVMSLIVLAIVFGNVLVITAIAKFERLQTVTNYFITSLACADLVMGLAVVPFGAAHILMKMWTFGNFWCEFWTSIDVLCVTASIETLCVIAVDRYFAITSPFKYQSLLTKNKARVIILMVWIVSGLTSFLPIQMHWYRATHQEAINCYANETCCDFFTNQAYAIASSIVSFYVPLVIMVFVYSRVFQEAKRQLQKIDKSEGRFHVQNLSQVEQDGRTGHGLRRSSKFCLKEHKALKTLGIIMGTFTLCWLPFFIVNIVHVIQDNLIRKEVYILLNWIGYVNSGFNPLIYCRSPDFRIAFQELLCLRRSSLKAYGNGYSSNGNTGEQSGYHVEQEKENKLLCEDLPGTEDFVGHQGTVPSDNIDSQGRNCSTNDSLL

C#C[C@]1(O)CC[C@H]2[C@@H]3CCC4=CC(=O)CC[C@@H]4[C@H]3CC[C@@]21CC
not listed: [15] | [16] | [17] | [18] | [19] | [20]
inactive: all other assays above

Cc1[nH]c(=O)c(C#N)cc1-c1ccncc1
not listed: [17] | [18] | [19] | [20]
inactive: all other assays above

C=CC(=O)OCCC(=O)O
not listed: [11]
inactive: all other assays above

CC1=C(/C=C/C(C)=C/C=C/C(C)=C/CO)C(C)(C)CCC1
active: [2] 69.4 µM and 72.3 µM
not listed: [11] | [12] | [20]
inactive: all other assays above

OC[C@H]1O[C@@H](Oc2ccc(O)cc2)[C@H](O)[C@@H](O)[C@@H]1O
not listed: [11]
inactive: all other assays above

OC[C@@H](O)[C@@H](O)[C@H](O)[C@H](O)CO
not listed: [17] | [18] | [19] | [20]
inactive: all other assays above

c1ccc2c(c1)c1cccc3ccc4cccc2c4c31
active: [7] 32.2 µM
45.4 µM (active) and inactive: [11]
not listed: [14] | [17] | [18] | [19] | [20]
inactive: all other assays above

O=C(O)CCCCCCCCC(=O)O
not listed: [11] | [14]
inactive: all other assays above

C[C@]12CC[C@@H]3c4ccc(O)cc4CC[C@H]3[C@@H]1C[C@@H](O)[C@@H]2O
not listed: [17] | [18] | [19] | [20]
inactive: all other assays above

O=C(O)Cc1ccccc1Nc1c(Cl)cccc1Cl
not listed: [12] | [17] | [18] | [19]
inactive: all other assays above

CCCCCCCCCCCCCCCC(=O)OC(C)C
not listed: [11] | [14]
inactive: all other assays above

COc1ccc(Cl)cc1C(=O)NCCc1ccc(S(=O)(=O)NC(=O)NC2CCCCC2)cc1
not listed: [12] | [14] | [17] | [18] | [19] | [20]
inactive: all other assays above

CCCCOCCO
not listed: [11] | [14]
inactive: all other assays above

CC[C@H](C)C(=O)O[C@H]1C[C@@H](C)C=C2C=C[C@H](C)[C@H](CC[C@@H]3C[C@@H](O)CC(=O)O3)[C@H]21
69.6 µM (active) and inactive: [1]
not listed: [14] | [15] | [16] | [17] | [18] | [19] | [20]
inactive: all other assays above

NCCS(=O)(=O)O
not listed: [11] | [14]
inactive: all other assays above
